Here are results for 18 molecules from PubChem BioAssay (EPA / NIEHS).

Structures are written as SMILES. Results filed as inconclusive are left out. Activity calls are given as the source filed them. Rule for the calls: active = hit-call score of the fitted dose curve at least 0.9, where 1 is the maximum; inconclusive = response in the unintended direction; inactive = score below 0.9.

Bile acid receptor (Homo sapiens), sequence (Q96RI1 whole entry, looked up, the tested form may be a part): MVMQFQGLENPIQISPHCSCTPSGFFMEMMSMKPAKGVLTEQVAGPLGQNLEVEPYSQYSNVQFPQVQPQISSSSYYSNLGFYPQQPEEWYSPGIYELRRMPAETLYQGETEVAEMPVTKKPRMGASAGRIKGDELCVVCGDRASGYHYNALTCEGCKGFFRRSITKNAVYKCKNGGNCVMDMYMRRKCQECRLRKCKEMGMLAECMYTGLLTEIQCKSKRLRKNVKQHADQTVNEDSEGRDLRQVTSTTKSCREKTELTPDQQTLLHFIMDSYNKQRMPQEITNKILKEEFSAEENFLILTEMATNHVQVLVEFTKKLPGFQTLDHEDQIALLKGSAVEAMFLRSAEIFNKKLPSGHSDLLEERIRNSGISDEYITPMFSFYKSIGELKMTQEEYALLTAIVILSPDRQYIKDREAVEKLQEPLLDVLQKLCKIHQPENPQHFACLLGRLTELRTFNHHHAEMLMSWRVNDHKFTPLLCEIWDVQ
Glucocorticoid receptor (Homo sapiens), sequence (P04150 whole entry, looked up, the tested form may be a part): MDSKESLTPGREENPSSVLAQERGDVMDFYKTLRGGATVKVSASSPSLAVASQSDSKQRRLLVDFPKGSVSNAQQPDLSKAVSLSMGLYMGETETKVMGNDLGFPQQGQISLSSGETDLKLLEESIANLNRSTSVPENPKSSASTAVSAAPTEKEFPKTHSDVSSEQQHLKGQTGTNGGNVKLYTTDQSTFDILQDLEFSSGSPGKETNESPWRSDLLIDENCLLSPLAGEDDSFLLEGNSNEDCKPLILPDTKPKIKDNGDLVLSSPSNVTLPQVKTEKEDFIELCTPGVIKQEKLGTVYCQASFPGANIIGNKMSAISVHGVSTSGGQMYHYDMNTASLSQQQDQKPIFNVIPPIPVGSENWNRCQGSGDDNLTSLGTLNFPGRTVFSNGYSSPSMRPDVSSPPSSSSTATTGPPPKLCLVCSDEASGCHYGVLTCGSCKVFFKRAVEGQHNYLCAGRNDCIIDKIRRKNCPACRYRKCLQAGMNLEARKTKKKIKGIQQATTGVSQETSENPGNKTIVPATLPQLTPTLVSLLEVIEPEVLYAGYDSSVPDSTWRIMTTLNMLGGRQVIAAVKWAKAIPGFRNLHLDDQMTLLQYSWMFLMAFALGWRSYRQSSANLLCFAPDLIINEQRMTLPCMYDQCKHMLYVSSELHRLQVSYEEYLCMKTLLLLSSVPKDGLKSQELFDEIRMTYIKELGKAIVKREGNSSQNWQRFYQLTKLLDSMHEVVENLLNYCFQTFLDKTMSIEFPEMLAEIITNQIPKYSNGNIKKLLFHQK

In the first experiment the target is Glucocorticoid receptor (Homo sapiens) (UniProt P04150). Kind of experiment: ATG_GR_TRANS: Attagene TRANS-FACTORIAL HepG2 Assay for human Glucocorticoid Receptor (GR) (AID 2282978).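 Note: activators score as hits since higher reporter transcript over DMSO is fitted.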 As to conditions: HepG2 Attagene TRANS GR reporter, mRNA transcription. The procedure, abridged:
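HepG2 cells transiently transfected with multiplexed reporter units in which chimeric NR-GAL4 proteins drive GAL4-UAS reporters; 24 h compound exposure. Reporter mRNA measured by RT-PCR, 6-FAM labelling, HpaI digestion and capillary electrophoresis; gain-of-signal fitted versus DMSO.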
For the molecule `CCCCCCCCCc1ccc(OCCO)cc1`, the outcome was inactive.

`CC(C)Nc1ccc(NC(C)C)c2c1C(=O)c1ccccc1C2=O`: the result was inactive.

Regarding `OCC(F)(F)C(F)(F)C(F)(F)CO`, the molecule was classed as inactive.

For `COC(F)(C(F)F)C(F)(F)F` (stereo not drawn), the call was inactive.

The next experiment has as its target Bile acid receptor (Homo sapiens) (UniProt Q96RI1). The experiment in a line: ATG_FXR_TRANS: Attagene TRANS-FACTORIAL HepG2 Assay for Farnesoid X Receptor (FXR) (AID 2282979).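 Note: hits raise reporter mRNA above DMSO so AC50 marks FXR activation.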 The settings on record: HepG2 Attagene TRANS FXR-GAL4 reporter transcription. The method, boiled down: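 Reporter transcripts from transfected HepG2 cells were measured 24 h after dosing, using RT-PCR with capillary electrophoresis of 6-FAM-labelled fragments. The read-out reflects activity of exogenous FXR-Gal4 chimera on GAL4-UAS units, with induction relative to DMSO.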
On to `CCN(CCO)S(=O)(=O)C(F)(F)C(F)(F)C(F)(F)C(F)(F)C(F)(F)C(F)(F)C(F)(F)C(F)(F)F`, for which the molecule was classed as inactive.

As for `CN(N=O)C(=O)N[C@@H]1[C@@H](O)[C@H](O)[C@@H](CO)O[C@@H]1O`, the molecule was classed as inactive.

As for `O=C1OC(=O)c2ccc3c4c(ccc1c24)C(=O)OC3=O`, the call was inactive.

Regarding `OCCCCC(F)(F)C(F)(F)C(F)(F)C(F)(F)F`, the molecule was classed as inactive.

As to `C#CC(O)CCC` (stereo not drawn), the result was inactive.

Take `NC(=O)C(F)(F)C(F)(F)C(F)(F)C(F)F`: the call was inactive.

Regarding `O=C(Cl)C(F)(F)C(F)(F)C(F)(F)C(F)(F)C(F)(F)C(F)(F)C(F)(F)F`, the molecule was classed as inactive.

Consider `CC1=CCC(=O)O1`, for which the molecule was classed as inactive.

On to `CC1=CC2C3C=CC(C3)C2C1C` (stereo not drawn), for which the call was inactive.

With `O=C(O)C(F)(F)OC(F)(F)C(F)(F)OC(F)(F)C(F)(F)OC(F)(F)F`, the call was inactive.

On to `N#Cc1ccccc1O`, for which the outcome was inactive.

Consider `O=C(c1ccccc1)c1ccc(Cl)cc1`, for which the outcome was inactive.

`O=S(=O)(Cl)C(F)(F)C(F)(F)C(F)(F)C(F)(F)C(F)(F)C(F)(F)C(F)(F)C(F)(F)F`: the outcome was inactive.

Consider `Brc1ccccn1`, for which the molecule was called inactive.
